The values that follow come from PubChem BioAssay (Tox21).

Assay [1] in a line: qHTS assay to identify small molecule antagonists of the glucocorticoid receptor (GR) signaling pathway - cell viability counter screen (AID 720693). Also: nearly all actives have a fitted effect of over 55% in size.
Assay [2] can be described thus: qHTS assay for identifying genotoxic compounds that show differential cytotoxicity against isogenic chicken DT40 cell lines with known DNA damage response pathways - wild type cell line (AID 743012). Also: nearly all actives have a fitted effect of over 60% in size. Also: potency is read from the fitted curve at half-maximal effect. The essentials:
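Parental DNA repair-proficient DT40 cells, 300 per well, were pre-incubated ~0.5 h at 37 C/5% CO2, pin-dosed with compounds in DMSO, then incubated 40 h. Viability was read as CellTiter-Glo luminescence after 30 min at room temperature.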
A general note: qHTS replaces the single test concentration by a dilution series.

Assay [3] in a line: qHTS assay for identifying genotoxic compounds that show differential cytotoxicity against isogenic chicken DT40 cell lines with known DNA damage response pathways - Rad54/Ku70 mutant cell line (AID 743015). Also: nearly all actives have a fitted effect of over 60% in size.
Assay [4] in a line: qHTS assay to identify small molecule antagonists of the androgen receptor (AR) signaling pathway - cell viability counter screen (AID 743033; also: nearly all actives have a fitted effect of over 45% in size).
The target in assay [5] is Androgen receptor (Homo sapiens) (UniProt P10275). The assay is described as follows: qHTS assay to identify small molecule antagonists of the androgen receptor (AR) signaling pathway (AID 743035; active = well fitted inhibition curve with a large enough effect in the signal ratio in the repeat runs, not every such curve was filed as active; the % refers to the signal ratio). The essentials:
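HEK293 cells stably carrying a UAS-driven beta-lactamase reporter (AR-UAS-bla GripTite) were plated for 4 h at 37C, then given compound and the agonist R1881 and incubated 16 h. Reporter activity was read by LiveBLAzer B/G FRET fluorescence after 2 h at room temperature.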

For assay [6] the target is unchanged. The assay is described as follows: qHTS assay to identify small molecule agonists of the androgen receptor (AR) signaling pathway using the MDA cell line (AID 743040; also: nearly all actives have a fitted effect of over 20% in size). The essentials: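 Human breast carcinoma MDA-kb2 reporter cells (MMTV-luc, AR/GR elements) were treated for 16 h at 37C in 0% CO2 following a 5 h settling period. Signal was quantified by ONE-Glo luminescence.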

Assay [7] can be described thus: qHTS assay to identify small molecule antagonists of the androgen receptor (AR) signaling pathway using the MDA cell line - cell viability counter screen (AID 743041; also: nearly all actives have a fitted effect of over 45% in size). The essentials: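 Same-well cytotoxicity was assessed by CellTiter-Fluor in MDA-kb2 AR-luc cells after 16 h of compound treatment under R1881 agonism.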
The target of assay [8] is Androgen receptor (Homo sapiens) (UniProt P10275). Kind of assay: qHTS assay to identify small molecule antagonists of the androgen receptor (AR) signaling pathway using the MDA cell line (AID 743042; also: nearly all actives have a fitted effect of over 55% in size). The essentials:
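MDA-kb2 breast carcinoma cells carrying MMTV-luciferase (AR/GR responsive) were co-treated with compounds and the agonist R1881 for 16 h at 37C. Inhibition read as ONE-Glo luminescence; CellTiter-Fluor fluorescence measured in parallel for cytotoxicity.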

A short description of assay [9]: qHTS assay to identify small molecule antagonists of the thyroid receptor (TR) signaling pathway - cell viability counter screen (AID 743064). Also: nearly all actives have a fitted effect of over 50% in size. The essentials: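 Compounds were tested on GH3.TRE-Luc cells in the presence of T3 at 1 nM final. Following 23.5 h at 37 °C, cell viability was quantified by CellTiter-Fluor.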
The nature of assay [10]: qHTS assay to identify small molecule antagonists of the thyroid receptor (TR) signaling pathway (AID 743065). Also: series mostly up to about 70 µM; nearly all actives have a fitted effect of over 55% in size. The essentials: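 GH3.TRE-Luc rat pituitary cells (two TREs driving luciferase) were dosed with compound, then stimulated with 1 nM T3 (final) for 23.5 h at 37 C. ONE-Glo luminescence was the read-out, with CellTiter-Fluor fluorescence as the cytotoxicity counter-screen.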

Assay [11] relates to thyroid hormone receptor (rat, GH3 cells). Kind of assay: qHTS assay to identify small molecule agonists of the thyroid receptor (TR) signaling pathway (AID 743066; calls by dose curve).
A short description of assay [12]: qHTS assay to identify small molecule antagonists of the estrogen receptor alpha (ER-alpha) signaling pathway - cell viability counter screen (AID 743074; calls by dose curve;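 also: HEK293 cells carrying ER-alpha-UAS-bla reporter stimulated with 17beta-estradiol; nearly all actives have a fitted effect of over 45% in size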).
For assay [13], the target named is Estrogen receptor (Homo sapiens) (UniProt P03372). The assay is described as follows: qHTS assay to identify small molecule agonists of the estrogen receptor alpha (ER-alpha) signaling pathway (AID 743075; calls by dose curve).
For assay [14] the target is unchanged. Kind of assay: qHTS assay to identify small molecule agonists of the estrogen receptor alpha (ER-alpha) signaling pathway using the BG1 cell line (AID 743079). Also: nearly all actives have a fitted effect of over 20% in size.
The nature of assay [15]: qHTS assay to identify small molecule antagonists of the estrogen receptor alpha (ER-alpha) signaling pathway using the BG1 cell line (AID 743080; calls by dose curve;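 also: BG1 cells stimulated with 17beta-estradiol alongside compound; series mostly up to about 70 µM; nearly all actives have a fitted effect of over 25% in size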). The essentials: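 Endogenous full-length ER-alpha in BG1-Luc-4E2 cells drives a stably integrated 4×ERE luciferase gene; compounds were tested against 17beta-estradiol over 21.5 h, with luminescence and multiplexed viability fluorescence recorded.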

The nature of assay [16]: qHTS assay to identify small molecule antagonists of the estrogen receptor alpha (ER-alpha) signaling pathway using the BG1 cell line - cell viability counter screen (AID 743081).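 Also: compound given together with 17beta-estradiol as the ER stimulus; series mostly up to about 70 µM; nearly all actives have a fitted effect of over 45% in size.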
For the next assay, the target named is Aromatase (Homo sapiens) (UniProt P11511). Kind of assay: qHTS assay to identify aromatase inhibitors (AID 743083). Also: series mostly up to about 70 µM; nearly all actives have a fitted effect of over 55% in size.
Assay [17] is described as follows: qHTS assay for identifying genotoxic compounds that show differential cytotoxicity against isogenic chicken DT40 cell lines with known DNA damage response pathways - Rev3 mutant cell line (AID 743014). Also: nearly all actives have a fitted effect of over 55% in size.
Assay [18] deals with Androgen receptor (Homo sapiens) (UniProt P10275). Kind of assay: qHTS assay to identify small molecule agonists of the androgen receptor (AR) signaling pathway (AID 743036; active = well fitted activation curve with a large enough effect in the signal ratio in the repeat runs, with a control signal flat, not every such curve was filed as active; the % refers to the signal ratio). The essentials:
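Beta-lactamase under UAS control, stably integrated in HEK293 GripTite cells, reports receptor activation. After 16 h compound treatment, cells received FRET substrate for 2 h at room temperature before fluorescence reading.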

The target in assay [19] is Estrogen receptor (Homo sapiens) (UniProt P03372). Kind of assay: qHTS assay to identify small molecule antagonists of the estrogen receptor alpha (ER-alpha) signaling pathway (AID 743069; active = well fitted curve in the direction sought with a large enough effect in the signal ratio in the repeat runs, not every such curve was filed as active; the % refers to the signal ratio). The essentials:
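Reporter cells (ER-alpha-bla, HEK293 background) are conditioned overnight in stripped-serum medium (2% charcoal-stripped FBS). Compound and 17beta-estradiol exposure runs 18 hr at 37C, 5% CO2.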

Results filed as inconclusive are left out. Calls of active or inactive are those of the source. Unless noted, calls follow the shape of the dose curve; as a rule, active = well fitted curve in the direction sought with a large enough effect in the repeat runs; inconclusive = weak or mixed curves; inactive = no such curve, though single readings can be large; an effect the other way counts as inactive or inconclusive.

Aromatase (Homo sapiens), sequence (P11511 whole entry, looked up): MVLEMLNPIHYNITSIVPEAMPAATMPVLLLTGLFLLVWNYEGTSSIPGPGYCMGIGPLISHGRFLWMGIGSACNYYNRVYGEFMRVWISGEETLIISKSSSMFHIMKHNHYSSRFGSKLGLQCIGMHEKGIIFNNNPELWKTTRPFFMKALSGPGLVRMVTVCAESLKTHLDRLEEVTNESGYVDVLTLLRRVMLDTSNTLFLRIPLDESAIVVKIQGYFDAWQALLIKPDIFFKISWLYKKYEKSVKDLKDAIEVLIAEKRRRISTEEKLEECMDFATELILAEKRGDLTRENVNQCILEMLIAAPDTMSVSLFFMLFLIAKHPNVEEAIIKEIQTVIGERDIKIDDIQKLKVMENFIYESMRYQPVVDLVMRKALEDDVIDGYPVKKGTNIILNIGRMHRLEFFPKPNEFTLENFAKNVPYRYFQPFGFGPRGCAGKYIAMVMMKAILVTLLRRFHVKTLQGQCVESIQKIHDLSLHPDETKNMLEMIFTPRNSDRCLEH
Androgen receptor (Homo sapiens), sequence (P10275 whole entry, looked up): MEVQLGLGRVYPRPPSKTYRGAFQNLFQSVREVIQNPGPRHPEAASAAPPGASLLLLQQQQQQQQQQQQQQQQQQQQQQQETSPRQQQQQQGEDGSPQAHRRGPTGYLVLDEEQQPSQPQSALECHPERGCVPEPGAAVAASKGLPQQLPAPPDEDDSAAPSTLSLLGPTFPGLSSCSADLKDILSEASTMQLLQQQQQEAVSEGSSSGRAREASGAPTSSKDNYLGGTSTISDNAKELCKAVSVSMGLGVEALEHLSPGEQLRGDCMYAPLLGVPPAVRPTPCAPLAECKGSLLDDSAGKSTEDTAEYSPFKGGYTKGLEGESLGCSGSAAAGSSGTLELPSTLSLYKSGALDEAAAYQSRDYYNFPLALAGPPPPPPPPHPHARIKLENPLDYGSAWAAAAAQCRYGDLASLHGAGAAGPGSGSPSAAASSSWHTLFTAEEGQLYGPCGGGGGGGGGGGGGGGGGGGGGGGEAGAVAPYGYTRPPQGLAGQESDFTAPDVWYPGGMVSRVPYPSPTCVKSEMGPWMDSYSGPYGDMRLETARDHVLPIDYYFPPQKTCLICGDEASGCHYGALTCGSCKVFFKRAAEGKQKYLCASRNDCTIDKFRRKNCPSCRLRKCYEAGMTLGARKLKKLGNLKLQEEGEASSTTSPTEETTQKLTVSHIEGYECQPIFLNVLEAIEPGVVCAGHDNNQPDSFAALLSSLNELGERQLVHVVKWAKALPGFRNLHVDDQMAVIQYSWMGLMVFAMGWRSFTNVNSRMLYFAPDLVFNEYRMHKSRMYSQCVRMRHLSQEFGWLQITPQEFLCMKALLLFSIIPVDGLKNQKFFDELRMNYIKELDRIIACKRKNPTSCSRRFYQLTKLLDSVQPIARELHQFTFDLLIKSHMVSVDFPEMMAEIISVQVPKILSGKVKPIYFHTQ
Estrogen receptor (Homo sapiens), sequence (P03372 whole entry, looked up): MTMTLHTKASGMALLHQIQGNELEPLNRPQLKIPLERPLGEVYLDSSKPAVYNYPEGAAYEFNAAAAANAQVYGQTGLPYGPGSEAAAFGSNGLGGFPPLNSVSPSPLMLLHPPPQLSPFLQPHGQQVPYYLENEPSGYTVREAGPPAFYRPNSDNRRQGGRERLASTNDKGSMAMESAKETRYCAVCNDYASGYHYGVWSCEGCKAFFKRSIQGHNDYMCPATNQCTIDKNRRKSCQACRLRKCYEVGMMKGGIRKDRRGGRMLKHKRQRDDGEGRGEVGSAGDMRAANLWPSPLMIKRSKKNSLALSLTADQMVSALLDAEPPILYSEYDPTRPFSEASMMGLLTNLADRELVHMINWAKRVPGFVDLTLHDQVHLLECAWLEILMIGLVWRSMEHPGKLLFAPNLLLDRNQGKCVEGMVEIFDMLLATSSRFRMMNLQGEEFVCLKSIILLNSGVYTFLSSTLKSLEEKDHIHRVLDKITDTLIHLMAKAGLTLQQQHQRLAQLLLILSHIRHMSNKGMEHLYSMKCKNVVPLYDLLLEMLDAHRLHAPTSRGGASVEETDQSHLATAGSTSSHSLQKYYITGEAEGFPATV

For the compound `CCO`, the compound was called inactive in assay [1], in assay [4], in [5], in assay [8], in assay [11] and in assay [12]. Besides, the compound was classed as inactive (in assay [15]; with Aromatase (Homo sapiens)). Also, the Potency result in assay [2], in [3], in [6], in assay [7], in assay [9] and in assay [10] was “inactive” throughout. Moreover, the Potency result in assay [13], in [14] and in assay [16] was “inactive” throughout.

In the case of `CC(C)C1OCCN1CCOC(=O)NCCCCCCNC(=O)OCCN1CCOC1C(C)C` (configuration not stated), the compound was classed as inactive in assay [1], in assay [5], in assay [18], in assay [8], in [11] and in [12]. Moreover, the compound was called inactive (in assay [15]; with Aromatase (Homo sapiens)). Further, the Potency entry in assay [2], in [17], in [3], in [6], in assay [7] and in [9] was “inactive” each time. Also, the Potency result in assay [10], in assay [13], in [14] and in [16] was “inactive” in each case.

With `CCOc1cccc(N)c1`, the compound was called inactive in assay [1], in [4], in assay [11], in assay [19], in assay [12] and in assay [15]. In the assay with Aromatase (Homo sapiens), the outcome was inactive. In addition, the Potency result in assay [2], in [3], in assay [7], in [9], in [10] and in assay [13] was “inactive” in each case. For the same compound, the Potency result in assay [14] and in assay [16] was “inactive” in each case.

As to `CC(C)(CO)C(O)C(=O)NCCCO` (configuration not stated), the call (in assay [1]; in assay [4]; in [12]; in assay [15]; with Aromatase (Homo sapiens)) was inactive. The Potency result in [2], in assay [17], in assay [3], in assay [7], in assay [13] and in [14] was “inactive” each time. In addition, the Potency entry in assay [16] is “inactive”.

For the compound `CC(C)=CCC/C(C)=C/COC=O`, the result (in assay [1]; in assay [4]; in assay [11]; in assay [12]; with Aromatase (Homo sapiens)) was inactive. Also, the Potency entry in [2], in assay [3], in [7], in assay [9], in assay [10] and in assay [16] was “inactive” each time.

Turning to `CC1CCc2c(N3CCC(O)CC3)c(F)cc3c(=O)c(C(=O)O)cn1c23` (configuration not stated), the compound was called inactive (in assay [1]; in assay [4]; in [11]; in assay [12]; in assay [15]; with Aromatase (Homo sapiens)). Moreover, the Potency in [2] was 26.6 µM (active). The Potency result in [7], in assay [9], in [10], in [13], in [14] and in assay [16] was “inactive” throughout.

In the case of `CC1(C)[C@H]2CC[C@](C)(C2)[C@H]1O`, the call (in assay [1]; in assay [11]; in assay [19]; in assay [12]; in assay [15]; with Aromatase (Homo sapiens)) was inactive. For the same compound, the Potency result in assay [2], in assay [3], in assay [7], in assay [9], in assay [10] and in assay [13] was “inactive” each time. The Potency entry in assay [14] and in assay [16] was “inactive” in each case.

`O=C=NCC1CCCC(CN=C=O)C1` (configuration not stated): the result (in assay [1]; in assay [4]; in [11]; in [12]; in assay [15]; in the assay with Aromatase (Homo sapiens)) was inactive. Besides, the Potency result in assay [2], in [3], in [7], in assay [9], in assay [10] and in [13] was “inactive” throughout. The Potency result in assay [14] and in assay [16] was “inactive” throughout.

As for `CCC(C)C(=O)OCCc1ccccc1` (configuration not stated), the outcome (in [1]; in assay [4]; in assay [11]; in assay [12]; in [15]; with Aromatase (Homo sapiens)) was inactive. Besides, the Potency result in assay [2], in [3], in assay [7], in [9], in assay [10] and in assay [13] was “inactive” in each case. The Potency result in assay [14] and in [16] was “inactive” throughout.

Regarding `CCO[Si](CC)(OCC)OCC`, the compound was classed as inactive in assay [1], in assay [4], in assay [5], in assay [8], in assay [11] and in assay [19]. Moreover, the call (in assay [12]; in assay [15]; in the assay with Aromatase (Homo sapiens)) was inactive. The Potency result in [17], in [3], in [6], in assay [7], in assay [9] and in assay [10] was “inactive” each time. The Potency entry in assay [13], in [14] and in [16] was “inactive” in each case.

Turning to `Cc1ccccc1C(N)=O`, the outcome (in [1]; in assay [4]; in assay [11]; in assay [12]; in assay [15]; in the assay with Aromatase (Homo sapiens)) was inactive. For the same compound, the Potency entry in assay [2], in assay [3], in [7], in assay [9], in assay [10] and in assay [13] was “inactive” each time. Further, the Potency result in [14] and in assay [16] was “inactive” throughout.

On to `CC(=O)CCC1=C(C)CCCC1(C)C`, for which the compound was called inactive (in [1]; in [4]; in [11]; in assay [12]; in assay [15]; with Aromatase (Homo sapiens)). The Potency entry in assay [2], in [7], in assay [9], in assay [10], in assay [14] and in [16] was “inactive” in each case.
